{"source": "the supplement of paper PMC8728848", "experiment_in_all_cases": "glycan array binding signal (z-score within array); higher = stronger binding", "settings_in_all_cases": "glycan notation: IUPAC condensed, linker removed; mutation: E227G", "key": {"Gal6S(b1-4)Glc6S": {"target": "Gal6S(b1-4)Glc6S", "outline": "(§1)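 Arrays were curated from the Consortium for Functional Glycomics database, 3228 in total, and kept only where the protein sequence was available. Binding is expressed as a within-array Z-score. This score was averaged across arrays of the same protein sequence at different concentrations or buffers and across linkers, and negative values can be read as non-binding.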"}, "Gal6S(b1-4)GlcNAc6S": {"target": "Gal6S(b1-4)GlcNAc6S", "outline": "as §1"}, "[1]": {"target": "GalNAc(b1-4)GlcNAc(b1-2)Man(a1-3)[GalNAc(b1-4)GlcNAc(b1-2)Man(a1-6)]Man(b1-4)GlcNAc(b1-4)GlcNAc", "outline": "as §1"}, "GalNAc(b1-6)GalNAc": {"target": "GalNAc(b1-6)GalNAc", "outline": "as §1"}, "[2]": {"target": "GalNAc3S(b1-4)[Fuc(a1-3)]GlcNAc", "outline": "as §1"}, "Glc(a1-4)Glc": {"target": "Glc(a1-4)Glc", "outline": "as §1"}, "GlcA(b1-3)Gal": {"target": "GlcA(b1-3)Gal", "outline": "as §1"}, "[3]": {"target": "GlcNAc(b1-2)Man(a1-3)[GlcNAc(b1-4)][GlcNAc(b1-2)Man(a1-6)]Man(b1-4)GlcNAc(b1-4)[Fuc(a1-6)]GlcNAc", "outline": "as §1"}, "GlcNAc(b1-3)Gal(b1-4)Glc": {"target": "GlcNAc(b1-3)Gal(b1-4)Glc", "outline": "as §1"}, "[4]": {"target": "GlcNAc(b1-3)Gal(b1-4)GlcNAc(b1-3)Gal(b1-4)GlcNAc(b1-2)Man(a1-3)[GlcNAc(b1-3)Gal(b1-4)GlcNAc(b1-3)Gal(b1-4)GlcNAc(b1-2)Man(a1-6)]Man(b1-4)GlcNAc(b1-4)[Fuc(a1-6)]GlcNAc", "outline": "as §1"}, "[5]": {"target": "GlcNAc(b1-3)Gal(b1-4)GlcNAc(b1-3)GalNAc", "outline": "as §1"}, "[6]": {"target": "GlcNAc(b1-3)Gal(b1-4)GlcNAc(b1-6)[GlcNAc(b1-3)]Gal(b1-4)GlcNAc", "outline": "as §1"}, "[7]": {"target": "GlcNAc(b1-4)Gal(b1-4)GlcNAc", "outline": "as §1"}, "[8]": {"target": "GlcNAc(b1-4)GlcNAc(b1-4)GlcNAc", "outline": "as §1"}, "[9]": {"target": "GlcNAc(b1-4)GlcNAc(b1-4)GlcNAc(b1-4)GlcNAc(b1-4)GlcNAc", "outline": "as §1"}, "GlcNAc(b1-6)GalNAc": {"target": "GlcNAc(b1-6)GalNAc", "outline": "as §1"}, "[10]": {"target": "Kdn(a2-3)Gal(b1-4)[Fuc(a1-3)]GlcNAc", "outline": "as §1"}, "[11]": {"target": "Man(a1-2)Man(a1-3)[Man(a1-2)Man(a1-6)]Man", "outline": "as §1"}, "[12]": {"target": "Man(a1-2)Man(a1-3)[Man(a1-6)]Man(a1-6)[Man(a1-2)Man(a1-3)]Man(b1-4)GlcNAc(b1-4)GlcNAc", "outline": "as §1"}, "Man(a1-3)[Man(a1-6)]Man": {"target": "Man(a1-3)[Man(a1-6)]Man", "outline": "as §1"}, "[13]": {"target": "Man(a1-3)[Man(a1-6)]Man(a1-6)[Man(a1-3)]Man", "outline": "as §1"}, "Neu5Ac(a2-3)Gal": {"target": "Neu5Ac(a2-3)Gal", "outline": "as §1"}, "[14]": {"target": "Neu5Ac(a2-3)Gal(b1-3)GlcNAc(b1-2)Man(a1-3)[Neu5Ac(a2-3)Gal(b1-3)GlcNAc(b1-2)Man(a1-6)]Man(b1-4)GlcNAc(b1-4)GlcNAc", "outline": "as §1"}, "[15]": {"target": "Neu5Ac(a2-3)Gal(b1-3)GlcNAc(b1-3)Gal(b1-4)GlcNAc", "outline": "as §1"}, "[16]": {"target": "Neu5Ac(a2-3)Gal(b1-4)GlcNAc", "outline": "as §1"}, "[17]": {"target": "Neu5Ac(a2-3)Gal(b1-4)GlcNAc(b1-2)Man(a1-3)[Neu5Ac(a2-3)Gal(b1-4)GlcNAc(b1-2)Man(a1-6)]Man(b1-4)GlcNAc(b1-4)GlcNAc", "outline": "as §1"}, "[18]": {"target": "Neu5Ac(a2-3)Gal(b1-4)GlcNAc(b1-3)Gal(b1-4)GlcNAc(b1-2)Man(a1-3)[Neu5Ac(a2-3)Gal(b1-4)GlcNAc(b1-3)Gal(b1-4)GlcNAc(b1-2)Man(a1-6)]Man(b1-4)GlcNAc(b1-4)GlcNAc", "outline": "as §1"}, "[19]": {"target": "Neu5Ac(a2-3)Gal(b1-4)[Fuc(a1-3)]GlcNAc(b1-3)Gal(b1-4)GlcNAc", "outline": "as §1"}, "[20]": {"target": "Neu5Ac(a2-3)Gal(b1-4)[Fuc(a1-3)]GlcNAc(b1-6)[Gal(b1-3)]GalNAc", "outline": "as §1"}, "[21]": {"target": "Neu5Ac(a2-3)[GalNAc(b1-4)]Gal(b1-4)GlcNAc", "outline": "as §1"}}, "note": "This is one part of a sample in which the strongest signals are shown more often than they occur."}
{"binder": "Epa1-NP-mutant-E227G (Candida glabrata), Q6VBJ0 (protein) MILNPALFLNKCVCIYTTLILLLLTNGGYATSSNDISLASKDPTTFPLGCSPDITTPKKGLSMELYSYDFRKKGSYPCWDAAYLDPNYPRTGYKSHRLLAKVDGVTGNINFYYHATKGCTPQLGHLPASYNYPKPLTMTNFTMLLYGYFRPKVTGFHTFTISADDLLFVNFGAGNAFDCCRRDSSADHFGNYQAYAIWGSKTAKDELTVHLDAGVYYPIRLFYNNRGYDGALSFTFKTESNENTVSDFSEYFFSLDDTEEGCPGLISYDSSCASVKTSKIIGIDYHTETPNENLVPITKTIYHLGIPCTGTTTTPLCGSGFYDPLANKCVTINTSSTSSVTKTTSHTTSKEVSFHSSISSQKTLIPKSIPSPYGPIKSQSIPTEMETSSEISSSEYAFSDVISTPSHSPYTKKHSSLNSSSYTSTVIHSLTSYSISQGIFSTSLSEQNITSKSSTDKFSTATSMSNNITQSSIIISQFSTNNENYTTTSMHTSSDKISTETLNNSISTTTSILFSNSSTILKNNTTIISSDKDTHYHPVNPTIVCSTNKTEIICASITQPSISNSNNHWSSSVLKFNSTTVRSTLPSSAGSNETSINVPFSSSTESNTSTSSTSTSNSKMVRSTLPSSAGSNETSISVPFSSSTESNTSTSSTSTSNSKMVRSTLPSSAGSNETSINVPFSSSTESNTSTSSTSTSNSKTVRSTPFSSAGIIMTSLSQRNNKSASSYASSNSKCYNTADSCRKVHSTPSYLLTSSYTSEGVDYDCSLVSTKLKINDTNCVNNKHTTKSCLKTSVTTTIPTLEIKTARKSSSNTIGLHSYPTSSPNKSISSAPIIGYISSFKTIKTASPSYQTSDLTTITTITSLNNPGSTAVENTHESNDKSRKTSSNDISSKHSVIKETKDAVESSNKSHQTNTLKCSSIIIASSSHNSYESLGGTTLTLTLSKVYSPQNNDTLPFLEISEVNPSRTVLPESSKMMQYLTSTEERNKTARNTIATNIVSISTFHFEGEGNAIRMGYTQLLLMLIGIIVMNIGT", "values": [{"measurement": "glycan array binding signal (z-score)", "setting": "Gal6S(b1-4)Glc6S", "result": 13}, {"measurement": "glycan array binding signal (z-score)", "setting": "Gal6S(b1-4)GlcNAc6S", "result": 12.7}, {"measurement": "glycan array binding signal (z-score)", "setting": "[1]", "result": -0.164}, {"measurement": "glycan array binding signal (z-score)", "setting": "GalNAc(b1-6)GalNAc", "result": -0.146}, {"measurement": "glycan array binding signal (z-score)", "setting": "[2]", "result": -0.117}, {"measurement": "glycan array binding signal (z-score)", "setting": "Glc(a1-4)Glc", "result": -0.175}, {"measurement": "glycan array binding signal (z-score)", "setting": "GlcA(b1-3)Gal", "result": -0.114}, {"measurement": "glycan array binding signal (z-score)", "setting": "[3]", "result": -0.217}, {"measurement": "glycan array binding signal (z-score)", "setting": "GlcNAc(b1-3)Gal(b1-4)Glc", "result": -0.256}, {"measurement": "glycan array binding signal (z-score)", "setting": "[4]", "result": 0.132}, {"measurement": "glycan array binding signal (z-score)", "setting": "[5]", "result": -0.16}, {"measurement": "glycan array binding signal (z-score)", "setting": "[6]", "result": -0.203}, {"measurement": "glycan array binding signal (z-score)", "setting": "[7]", "result": -0.157}, {"measurement": "glycan array binding signal (z-score)", "setting": "[8]", "result": -0.161}, {"measurement": "glycan array binding signal (z-score)", "setting": "[9]", "result": -0.177}, {"measurement": "glycan array binding signal (z-score)", "setting": "GlcNAc(b1-6)GalNAc", "result": -0.071}, {"measurement": "glycan array binding signal (z-score)", "setting": "[10]", "result": -0.097}, {"measurement": "glycan array binding signal (z-score)", "setting": "[11]", "result": -0.26}, {"measurement": "glycan array binding signal (z-score)", "setting": "[12]", "result": -0.291}, {"measurement": "glycan array binding signal (z-score)", "setting": "Man(a1-3)[Man(a1-6)]Man", "result": -0.126}, {"measurement": "glycan array binding signal (z-score)", "setting": "[13]", "result": -0.162}, {"measurement": "glycan array binding signal (z-score)", "setting": "Neu5Ac(a2-3)Gal", "result": -0.003}, {"measurement": "glycan array binding signal (z-score)", "setting": "[14]", "result": 0.018}, {"measurement": "glycan array binding signal (z-score)", "setting": "[15]", "result": -0.256}, {"measurement": "glycan array binding signal (z-score)", "setting": "[16]", "result": -0.195}, {"measurement": "glycan array binding signal (z-score)", "setting": "[17]", "result": -0.236}, {"measurement": "glycan array binding signal (z-score)", "setting": "[18]", "result": -0.191}, {"measurement": "glycan array binding signal (z-score)", "setting": "[19]", "result": -0.14}, {"measurement": "glycan array binding signal (z-score)", "setting": "[20]", "result": -0.043}, {"measurement": "glycan array binding signal (z-score)", "setting": "[21]", "result": -0.209}]}
